Data reported in PubChem BioAssay AID624465 (National Center for Advancing Translational Sciences (NCATS), 2012).
In all, about 360,000 compounds went through this assay and about 300 (0.083%) were called active. Cut-off read from the data, not from the text of the source: active = activation above about 40%; inconclusive = between about 15% and that limit; inactive = weaker than that. The sample as a whole holds a higher share of actives than the screen did.

molecular target: D(2) dopamine receptor (Homo sapiens) (UniProt P14416); experiment: Beta-Arrestin HTS for Positive Allosteric Modulators of the Human D2 Dopamine Receptor: Agonists; details: DiscoveRx PathHunter D2 beta-arrestin, luminescence, 90 min; active compounds read high; 100% = 57 uM dopamine signal
Sequence (P14416 whole entry, looked up): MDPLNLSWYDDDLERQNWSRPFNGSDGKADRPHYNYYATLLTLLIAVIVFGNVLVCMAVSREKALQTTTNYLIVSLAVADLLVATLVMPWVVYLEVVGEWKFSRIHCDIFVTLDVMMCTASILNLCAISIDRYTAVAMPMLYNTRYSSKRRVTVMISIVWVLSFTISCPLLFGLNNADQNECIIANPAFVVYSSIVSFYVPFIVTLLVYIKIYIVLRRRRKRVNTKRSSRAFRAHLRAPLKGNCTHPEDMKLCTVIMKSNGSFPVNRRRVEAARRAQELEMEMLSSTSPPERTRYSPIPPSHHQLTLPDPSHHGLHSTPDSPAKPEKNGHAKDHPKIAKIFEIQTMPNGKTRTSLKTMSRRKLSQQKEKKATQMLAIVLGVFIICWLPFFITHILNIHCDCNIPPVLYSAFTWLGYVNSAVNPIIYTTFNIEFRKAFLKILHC
Description: There is great interest in identifying small molecule ligands for G-protein coupled receptors (GPCRs) as nearly 50% of all FDA-approved drugs target these important receptor proteins. […] Amongst the dopamine receptors (DARs), the D2 is arguably one of the most validated drug targets in neurology and psychiatry. For instance, all receptor-based antiparkinsonian drugs primarily work via stimulating the D2 DAR, whereas all FDA-approved antipsychotic agents are antagonists of this receptor. The D2 DAR is also therapeutically targeted in other disorders such as restless legs syndrome, tardive dyskinesia, Tourette's syndrome, and hyperprolactinemia.
To this end, a miniaturized qHTS screen was developed to be screened against the Molecular Libraries Small Molecule Repository (MLSMR). This assay seeks to identify agonists against the D2 DAR.
NIH Molecular Libraries Probe Production Network [MLPCN]
NIH Chemical Genomics Center [NCGC]
PI Name: David Sibley, National Institutes of Neurological Disorders and Stroke
DiscoveRx D2 cells were thawed from frozen stock and seeded at 2,100 cells/ 3 uL/well media (DiscoveRx Plating Reagent 2) with MultiDrop Combi dispenser (Thermo Scientific, Logan, UT) onto white tissue culture treated 1536-well Aurora plates (Brooks Automation, Chelmsford, MA) and allowed to attach overnight at 37 deg C, 5% CO2. Next, 23 nL/well of compound solutions in DMSO were added with a pintool transfer (Kalypsis, San Diego, CA). As the positive control, 1 uL/well dopamine (EC100, 57 uM final concentration) diluted in buffer (HBSS + 10 mM HEPES + SMB + 0.1% Tween-20) was dispensed to 1 column of each plate. The rest of the plate was dispensed with buffer only, 1 uL/well as well. The cells were stimulated by compounds or dopamine control for 90 minutes at 37 deg C, 5% CO2, after which 1.5 ul/well of DiscoveRx detection reagent was added with BioRAPTR FRD dispenser. The detection reagent was prepared by mixing of Galacton Star Substrate, Emerald II solution and PathHunter buffer (supplied by the assay kit) together at 1:5:19 proportion accordingly just prior to dispensing. The plates were incubated at ambient temperature for 1 hour and then the luminescent signal was read on ViewLux plate reader (PerkinElmer, Waltham, MA).

activation, inactive:
O=c1ccc(-c2ccc(S(=O)(=O)Nc3ccccc3)o2)n[nH]1 -1.56%
CCCCc1nccn1CCn1ccnc1CCCC -1.34%
O=C(CSc1ccsc1[N+](=O)[O-])N1CCCCC1 -4.54%
COc1ccc(N(CC(=O)Nc2cc(OC)cc(OC)c2)S(=O)(=O)c2c(C)n[nH]c2C)cc1 -3.11%
Cc1ccc(CN2CCN(/N=C/c3cccnc3)CC2)c(C)c1 -1.75%
CN(C)c1ccc(CNC2C3CC4CC(C3)CC2C4)cc1 (stereo unspecified) -0.168%
Cc1ccccc1-c1nc(CS(=O)(=O)CC(=O)N2CCc3ccccc3C2)c(C)o1 -4.35%
CC(C)(O)C#Cc1ccc(CNC[C@H]2O[C@@H](n3cnc4c(=O)[nH]c(N)nc43)[C@H](O)[C@@H]2O)s1 -5.21%
C/C(=N/Nc1nc(-c2ccccc2)c(CC(=O)O)s1)c1ccccc1 -4.03%
CC(C)c1cccc(-c2csc(C(O)c3ccccc3)n2)c1 (stereo unspecified) 5.04%
CCC(=NC1CC(C)(C)NC(C)(C)C1)C1=C(O)CC(C)(C)CC1=O 0.839%
O=C1c2ccccc2C(=O)N1CCC(O)C[N+](=O)[O-] (stereo unspecified) -2.92%
COc1cc(NC(=O)C2CCN(c3cnccn3)CC2)cc(OC)c1 -4.96%
CC1(C(=O)Nc2ccccc2Br)CCN1C(=O)CC1CC1 (stereo unspecified) -0.948%
Cc1cccc(NC(=O)c2ccc(OCC(=O)NCc3ccccc3)cc2)c1C -2.68%
CC(=O)c1nnn(-c2ccc(Cl)cc2C#N)c1C -0.344%
COP1(=O)C[C@@H](O)[C@@H](O)[C@@H](COCc2ccccc2)O1 (stereo partly specified) 0.955%
CCC(C)NC(=O)Cn1nc(C(F)(F)F)c2c1CCC2 (stereo unspecified) 1.68%
CCOc1ccc(NC(=O)CN(C)CC(=O)NC(C)c2ccccc2)cc1OCC (stereo unspecified) -5.49%
O=C1CCCN1C(=O)COc1ccc([N+](=O)[O-])cc1 -5.83%
C[C@H](OC(=O)n1ccnc1)[C@@H]1O[C@@]2(C)CCC[C@@H]1O2 -0.3%
COc1ccc(CCn2c(NCCCN3CCOCC3)nc3c2c(=O)[nH]c(=O)n3C)cc1 0.498%
CN(C(=O)c1cccc(NC(=O)Cc2ccc(NC(=O)C3CCCN(C(=O)C4CCCC4)C3)cc2)c1)C1CCC1 (stereo unspecified) 1.94%
CC(=O)N1C[C@@H](CO)[C@@H](N(C)C(=O)c2ccco2)C[C@H]1c1ccccc1 -6.66%
CCCCNC(=O)c1nc(C2CCN(S(=O)(=O)c3ccc(F)c(F)c3)CC2)oc1-c1cccc(C(F)(F)F)c1 -1.93%
COC(=O)c1cc(CNC(=O)CC(C)c2ccccc2)ccc1OC (stereo unspecified) -6.11%
